According to PubChem BioAssay (EPA / NIEHS):
Inconclusive results are not listed. Calls of active or inactive are those of the source. How the source made its calls, unless noted: active means hit-call score of the fitted dose curve at least 0.9, where 1 is the maximum; inactive means score below 0.9.

Columns and labels:
[1] = ATG_NFI_CIS: Attagene CIS-FACTORIAL HepG2 Assay for human Nuclear Factor I (NFI) (AID 2282989); conditions: HepG2 cis-regulatory reporter, NFI response element transcription; actives raise or lower the signal
Outline: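 Transient MRTU transfection of HepG2 → 24 h chemical dosing → total RNA, oligo(dT) RT → PCR, 6-FAM primer extension, HpaI cut → capillary electrophoresis. Endpoint fitted bidirectionally relative to DMSO.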

[2] = target: Myc proto-oncogene protein (Homo sapiens) (UniProt P01106); experiment: ATG_Myc_CIS: Attagene CIS-FACTORIAL HepG2 Assay for human Myelocytomatosis (Myc) Proto-Oncogene Transcription Factor (AID 2282990); conditions: HepG2, Attagene cis-reporter transcription factor activity; actives raise or lower the signal
Sequence of Myc proto-oncogene protein (Homo sapiens) (P01106 whole entry, looked up): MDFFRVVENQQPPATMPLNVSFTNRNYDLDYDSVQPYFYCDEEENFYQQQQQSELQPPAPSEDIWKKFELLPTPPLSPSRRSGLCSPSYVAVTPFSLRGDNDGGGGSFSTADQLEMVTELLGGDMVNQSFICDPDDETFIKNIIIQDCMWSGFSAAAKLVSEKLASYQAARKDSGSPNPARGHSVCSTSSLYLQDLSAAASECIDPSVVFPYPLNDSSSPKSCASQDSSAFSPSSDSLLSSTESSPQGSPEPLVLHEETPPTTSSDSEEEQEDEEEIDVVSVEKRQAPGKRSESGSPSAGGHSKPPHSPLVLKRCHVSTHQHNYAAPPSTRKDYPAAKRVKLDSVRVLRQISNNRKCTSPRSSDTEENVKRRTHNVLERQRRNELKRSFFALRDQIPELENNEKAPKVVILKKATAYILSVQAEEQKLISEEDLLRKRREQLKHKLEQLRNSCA
Outline: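 Cells of the HepG2 human liver line bear multiple cis-driven reporter transcription units. Reporter mRNA after 24 h exposure is reverse-transcribed, amplified, labelled and resolved by capillary electrophoresis, with gain- or loss-of-signal fitting relative to DMSO.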

[3] = ATG_NF_kB_CIS: Attagene CIS-FACTORIAL HepG2 Assay for human Nuclear Factor Kappa B (NF-kB) (AID 2282991); conditions: HepG2 Attagene cis-factorial NF-kB reporter mRNA; actives raise or lower the signal
Outline: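 HepG2 cells transiently transfected with multiplexed cis-element reporter units measuring endogenous transcription factor activity; reporter mRNA read 24 h after dosing by RT-PCR, fluorescent labelling, HpaI digestion and capillary electrophoresis. Bidirectional fit against DMSO baseline.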

[4] = ATG_NRF2_ARE_CIS: Attagene CIS-FACTORIAL HepG2 Assay for human Nuclear Factor Erythroid 2 Related Factor 2 (NFR2) response to Antioxidant Response Elements (ARE) (AID 2282992); conditions: HepG2 Attagene ARE/NRF2 reporter, transcription factor activity; actives raise or lower the signal;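 on AC50: reporter mRNA level measured by RT-PCR and capillary electrophoresis fluorescence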
Outline: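 Endogenous transcription factor activity in human liver HepG2 cells is tracked via a cis-element-driven reporter within a multiplexed set. mRNA induction is read by RT-PCR and capillary electrophoresis after 24 h, with DMSO as baseline.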

[5] = ATG_Oct_MLP_CIS: Attagene CIS-FACTORIAL HepG2 Assay for human Octamer-Binding Transcription Factor (Oct) (AID 2282993); conditions: HepG2 Attagene cis-factorial Oct reporter, mRNA; actives raise or lower the signal
Outline: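 Transient MRTU transfection of HepG2 → 24 h compound treatment → RNA isolation, reverse transcription, PCR → 6-FAM primer extension, HpaI digest → capillary electrophoresis. Activity fitted both directions against DMSO.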

[6] = target: Cellular tumor antigen p53 (Homo sapiens) (UniProt P04637); experiment: ATG_p53_CIS: Attagene CIS-FACTORIAL HepG2 Assay for human p53 Transcription Factor (AID 2282994); conditions: HepG2 p53 cis-element reporter, Attagene mRNA; actives raise or lower the signal
Sequence of Cellular tumor antigen p53 (Homo sapiens) (P04637 whole entry, looked up, the tested form may be a part): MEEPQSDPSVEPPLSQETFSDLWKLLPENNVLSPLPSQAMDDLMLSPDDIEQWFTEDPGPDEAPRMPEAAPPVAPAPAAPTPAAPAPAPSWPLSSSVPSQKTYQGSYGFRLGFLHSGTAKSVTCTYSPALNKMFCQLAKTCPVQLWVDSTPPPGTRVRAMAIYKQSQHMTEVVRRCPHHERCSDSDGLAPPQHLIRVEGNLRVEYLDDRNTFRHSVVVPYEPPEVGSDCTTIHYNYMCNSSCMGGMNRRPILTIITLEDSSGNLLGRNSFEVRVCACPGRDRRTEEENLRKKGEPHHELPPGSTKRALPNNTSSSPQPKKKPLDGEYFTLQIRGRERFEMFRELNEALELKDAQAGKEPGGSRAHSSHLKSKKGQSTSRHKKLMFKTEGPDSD
Outline: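 Steps: transfect HepG2 with multiplexed cis reporter constructs; dose chemicals 24 h; extract RNA, reverse-transcribe, PCR-amplify reporter sequences; FAM-label, HpaI-digest, resolve fragments by CE. Activity fitted both directions relative to DMSO.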

[7] = target: Retinoic acid receptor alpha (Homo sapiens) (UniProt P10276); experiment: ATG_RARa_TRANS: Attagene TRANS-FACTORIAL HepG2 Assay for human Retinoic Acid Receptor alpha (RARa) (AID 2283005; active means hit-call score of the fitted dose curve at least 0.9, where 1 is the maximum)
Sequence of Retinoic acid receptor alpha (Homo sapiens) (P10276 whole entry, looked up, the tested form may be a part): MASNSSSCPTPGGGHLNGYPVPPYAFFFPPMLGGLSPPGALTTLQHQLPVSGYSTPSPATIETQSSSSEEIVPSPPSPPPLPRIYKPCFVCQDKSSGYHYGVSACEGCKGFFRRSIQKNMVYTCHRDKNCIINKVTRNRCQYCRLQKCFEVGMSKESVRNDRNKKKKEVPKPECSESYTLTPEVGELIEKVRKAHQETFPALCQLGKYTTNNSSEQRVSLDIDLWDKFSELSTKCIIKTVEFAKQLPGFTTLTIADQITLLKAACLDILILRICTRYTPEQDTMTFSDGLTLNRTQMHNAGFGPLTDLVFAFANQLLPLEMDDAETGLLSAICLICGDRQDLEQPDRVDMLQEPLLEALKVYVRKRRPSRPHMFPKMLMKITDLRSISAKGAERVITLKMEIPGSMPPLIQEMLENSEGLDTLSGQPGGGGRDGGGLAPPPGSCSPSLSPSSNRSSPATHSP
Outline: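 Reporter transcripts, measured by RT-PCR with fluorescent labeling and capillary electrophoresis after 24 h dosing, reflect activity of an exogenous human RARa–GAL4 fusion in transiently transfected HepG2. Fitted for increase relative to DMSO.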

[8] = target: Peroxisome proliferator-activated receptor gamma (Homo sapiens) (UniProt P37231); experiment: ATG_PPARg_TRANS: Attagene TRANS-FACTORIAL HepG2 Assay for human Peroxisome Proliferator-activated Receptor-gamma (PPARg) (AID 2283007; active means hit-call score of the fitted dose curve at least 0.9, where 1 is the maximum)
Sequence of Peroxisome proliferator-activated receptor gamma (Homo sapiens) (P37231 whole entry, looked up, the tested form may be a part): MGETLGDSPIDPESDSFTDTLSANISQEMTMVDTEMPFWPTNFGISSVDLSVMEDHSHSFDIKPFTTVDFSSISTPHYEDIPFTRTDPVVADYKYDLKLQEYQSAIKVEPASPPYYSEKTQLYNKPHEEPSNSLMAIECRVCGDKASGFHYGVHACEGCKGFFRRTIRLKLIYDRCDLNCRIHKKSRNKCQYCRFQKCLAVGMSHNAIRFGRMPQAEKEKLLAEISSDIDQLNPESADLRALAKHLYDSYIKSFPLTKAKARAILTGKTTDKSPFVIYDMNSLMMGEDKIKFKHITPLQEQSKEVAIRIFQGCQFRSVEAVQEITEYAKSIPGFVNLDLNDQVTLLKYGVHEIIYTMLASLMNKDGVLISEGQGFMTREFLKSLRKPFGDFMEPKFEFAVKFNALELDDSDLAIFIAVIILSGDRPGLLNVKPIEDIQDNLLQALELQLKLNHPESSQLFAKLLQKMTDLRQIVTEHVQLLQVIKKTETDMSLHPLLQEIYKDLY
Outline: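 HepG2 cells transiently transfected with multiplexed GAL4-UAS reporter units and exogenous chimeric NR-Gal4 proteins; reporter mRNA quantified after 24 h compound exposure by RT-PCR, fluorescent labelling, HpaI digestion and capillary electrophoresis; gain-of-signal fitted versus DMSO baseline.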

[9] = target: Nuclear receptor subfamily 1 group I member 2 (Homo sapiens) (UniProt O75469); experiment: ATG_PXR_TRANS: Attagene TRANS-FACTORIAL HepG2 Assay for human Pregnane X Receptor (PXR) (AID 2283008; active means hit-call score of the fitted dose curve at least 0.9, where 1 is the maximum)
Sequence of Nuclear receptor subfamily 1 group I member 2 (Homo sapiens) (O75469 whole entry, looked up, the tested form may be a part): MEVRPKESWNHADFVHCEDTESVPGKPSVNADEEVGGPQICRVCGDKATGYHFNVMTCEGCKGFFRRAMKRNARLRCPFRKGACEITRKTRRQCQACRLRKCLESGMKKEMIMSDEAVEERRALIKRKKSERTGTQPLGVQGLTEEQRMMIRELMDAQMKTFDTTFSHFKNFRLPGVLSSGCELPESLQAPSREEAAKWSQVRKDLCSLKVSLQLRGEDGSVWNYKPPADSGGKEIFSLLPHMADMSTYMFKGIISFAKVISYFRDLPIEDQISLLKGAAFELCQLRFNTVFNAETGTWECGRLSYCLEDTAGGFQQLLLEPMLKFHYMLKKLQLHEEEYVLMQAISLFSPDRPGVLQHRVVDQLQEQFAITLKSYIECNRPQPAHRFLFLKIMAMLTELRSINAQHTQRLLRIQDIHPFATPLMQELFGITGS
Outline: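 HepG2 transfected (FuGene 6) with GAL4-UAS reporter units + PXR-Gal4 chimera; dosed 24 h. Total RNA → oligo(dT) RT → PCR → 6-FAM primer extension → HpaI cut → CE. Gain-of-signal vs DMSO.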

[10] = target: human Peroxisome Proliferator-activated Receptor alpha (PPARa), PPARA (gene 5465) (UniProt Q07869); experiment: ATG_PPARa_TRANS: Attagene TRANS-FACTORIAL HepG2 Assay for human Peroxisome Proliferator-activated Receptor alpha (PPARa) (AID 2283001; active means hit-call score of the fitted dose curve at least 0.9, where 1 is the maximum;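 on AC50: potency for gain of reporter signal over DMSO so agonist or activator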)
Sequence of human Peroxisome Proliferator-activated Receptor alpha (PPARa), PPARA (gene 5465) (Q07869 whole entry, looked up, the tested form may be a part): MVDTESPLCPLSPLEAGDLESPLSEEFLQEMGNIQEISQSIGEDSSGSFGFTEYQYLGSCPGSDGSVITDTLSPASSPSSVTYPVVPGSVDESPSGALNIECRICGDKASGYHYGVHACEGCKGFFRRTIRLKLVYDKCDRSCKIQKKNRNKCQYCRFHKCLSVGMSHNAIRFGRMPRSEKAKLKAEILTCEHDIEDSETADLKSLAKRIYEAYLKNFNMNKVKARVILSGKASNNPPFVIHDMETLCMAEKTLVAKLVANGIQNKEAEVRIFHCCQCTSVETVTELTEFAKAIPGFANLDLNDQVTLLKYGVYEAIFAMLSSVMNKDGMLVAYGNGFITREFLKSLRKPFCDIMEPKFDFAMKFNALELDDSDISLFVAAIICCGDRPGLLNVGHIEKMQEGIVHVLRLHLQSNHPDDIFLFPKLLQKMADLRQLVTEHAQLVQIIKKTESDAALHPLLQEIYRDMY
Outline: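 Transfected HepG2 cells treated with test chemical for 24 h. RNA isolated, reverse-transcribed with oligo(dT), PCR-amplified, FAM-labelled and HpaI-digested. Fragments sized by capillary electrophoresis; gain-of-signal fit relative to DMSO.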

[11] = target: human Peroxisome Proliferator-activated Receptor delta (PPARd), PPARD (gene 5467) (UniProt Q03181); experiment: ATG_PPARd_TRANS: Attagene TRANS-FACTORIAL HepG2 Assay for human Peroxisome Proliferator-activated Receptor delta (PPARd) (AID 2283002; active means hit-call score of the fitted dose curve at least 0.9, where 1 is the maximum)
Sequence of human Peroxisome Proliferator-activated Receptor delta (PPARd), PPARD (gene 5467) (Q03181 whole entry, looked up): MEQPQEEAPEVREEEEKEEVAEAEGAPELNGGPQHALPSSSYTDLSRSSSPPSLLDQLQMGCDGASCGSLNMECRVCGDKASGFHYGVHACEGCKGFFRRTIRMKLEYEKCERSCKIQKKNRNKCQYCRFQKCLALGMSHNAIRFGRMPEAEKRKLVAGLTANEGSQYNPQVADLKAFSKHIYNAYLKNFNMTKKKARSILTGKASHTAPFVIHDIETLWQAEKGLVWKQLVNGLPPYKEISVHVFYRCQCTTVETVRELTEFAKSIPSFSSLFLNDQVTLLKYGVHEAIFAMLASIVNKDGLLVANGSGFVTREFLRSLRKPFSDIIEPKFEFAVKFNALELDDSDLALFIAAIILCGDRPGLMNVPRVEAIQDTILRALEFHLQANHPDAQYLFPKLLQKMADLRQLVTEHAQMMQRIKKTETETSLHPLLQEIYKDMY
Outline: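 Cell-based TRANS reporter: HepG2, transient MRTU transfection, 24 h exposure. Readout = reporter mRNA (RT-PCR/CE, 6-FAM). Gain-of-signal fit vs DMSO control.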

[12] = target: human Retinoic Acid Receptor gamma (RARg), RARG (gene 5916) (UniProt P13631); experiment: ATG_RARg_TRANS: Attagene TRANS-FACTORIAL HepG2 Assay for human Retinoic Acid Receptor gamma (RARg) (AID 2283009; active means hit-call score of the fitted dose curve at least 0.9, where 1 is the maximum)
Sequence of human Retinoic Acid Receptor gamma (RARg), RARG (gene 5916) (P13631 whole entry, looked up, the tested form may be a part): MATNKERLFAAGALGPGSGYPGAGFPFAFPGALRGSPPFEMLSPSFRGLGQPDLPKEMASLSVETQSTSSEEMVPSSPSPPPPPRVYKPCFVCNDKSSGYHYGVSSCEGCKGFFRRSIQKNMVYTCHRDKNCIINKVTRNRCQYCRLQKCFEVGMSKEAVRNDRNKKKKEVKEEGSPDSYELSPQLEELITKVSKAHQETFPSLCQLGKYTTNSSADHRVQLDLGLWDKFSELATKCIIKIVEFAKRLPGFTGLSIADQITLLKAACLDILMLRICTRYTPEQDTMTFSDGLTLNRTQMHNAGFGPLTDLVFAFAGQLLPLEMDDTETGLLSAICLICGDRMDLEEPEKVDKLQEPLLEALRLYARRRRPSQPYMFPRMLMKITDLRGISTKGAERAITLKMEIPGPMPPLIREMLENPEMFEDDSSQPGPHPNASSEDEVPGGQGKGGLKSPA
Outline: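 Readout: reporter transcript levels via RT-PCR, 6-FAM primer-extension labelling, HpaI digestion and capillary electrophoresis. Cells: HepG2 carrying transfected RARg-GAL4 chimera plus UAS reporter set. Dosing 24 h; DMSO negative control.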

[13] = BSK_3C_TissueFactor: BioMAP Diversity Plus: 3C Assay for Tissue Factor Biomarker Activity (AID 2282997); conditions: BioMAP 3C HUVEC, tissue factor biomarker readout; actives raise or lower the signal
Outline: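 In this endothelial system, HUVEC are treated for 24 h and Tissue Factor is assessed by ELISA, normalised to DMSO.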

[14] = BSK_3C_uPAR: BioMAP Diversity Plus: 3C Assay for Urokinase-type plasminogen activator receptor (uPAR) Biomarker Activity (AID 2282998); conditions: BioMAP 3C HUVEC, uPAR biomarker ELISA; actives raise or lower the signal
Outline: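 ELISA readout of uPAR on human vascular endothelium (umbilical vein primary cells), taken 24 h after chemical dosing. Increases and decreases are both fitted relative to DMSO vehicle.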

[15] = BSK_3C_VCAM1: BioMAP Diversity Plus: 3C Assay for Vascular cell adhesion molecule 1 (VCAM1) Biomarker Activity (AID 2282999); conditions: BioMAP 3C HUVEC, VCAM1 ELISA, cytokine-stimulated; actives raise or lower the signal
Outline: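 Activity fitted in both directions relative to DMSO, with ELISA measurement of the surface marker on primary HUVEC (3C) at 24 h post-treatment; parallel SRB staining (0.1% SRB, TCA-fixed, 560 nm) flagged overt cytotoxicity.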

[16] = BSK_4H_Eotaxin3: BioMAP Diversity Plus: 4H Assay for Eotaxin 3 Biomarker Activity (AID 2283000); conditions: primary human endothelial cells (HUVEC); actives raise or lower the signal;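 further: CCL26 protein level quantified by ELISA in parallel with SRB cytotoxicity check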
Outline: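 ELISA quantitation of CCL26 (Eotaxin-3) protein from chemically dosed human vascular endothelial cells at 24 h; increases and decreases both scored relative to DMSO-treated baseline.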

[17] = read-out: Intercellular Adhesion Molecule 1 (ICAM1), ICAM1 (gene 3383); experiment: BSK_3C_ICAM1: BioMAP Diversity Plus: 3C Assay for Intercellular Adhesion Molecule 1 (ICAM1) Biomarker Activity (AID 2283003); conditions: primary human endothelial cells (HUVEC); actives raise or lower the signal
Outline: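 ELISA read-out of ICAM-1; HUVEC (primary human), 3C system, 24 h post-dosing; bidirectional fit vs DMSO baseline.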

[18] = target: human Retinoic Acid Receptor beta (RARb), RARB (gene 5915) (UniProt P10826); experiment: ATG_RARb_TRANS: Attagene TRANS-FACTORIAL HepG2 Assay for human Retinoic Acid Receptor beta (AID 2283004; active means hit-call score of the fitted dose curve at least 0.9, where 1 is the maximum)
Sequence of human Retinoic Acid Receptor beta (RARb), RARB (gene 5915) (P10826 whole entry, looked up, the tested form may be a part): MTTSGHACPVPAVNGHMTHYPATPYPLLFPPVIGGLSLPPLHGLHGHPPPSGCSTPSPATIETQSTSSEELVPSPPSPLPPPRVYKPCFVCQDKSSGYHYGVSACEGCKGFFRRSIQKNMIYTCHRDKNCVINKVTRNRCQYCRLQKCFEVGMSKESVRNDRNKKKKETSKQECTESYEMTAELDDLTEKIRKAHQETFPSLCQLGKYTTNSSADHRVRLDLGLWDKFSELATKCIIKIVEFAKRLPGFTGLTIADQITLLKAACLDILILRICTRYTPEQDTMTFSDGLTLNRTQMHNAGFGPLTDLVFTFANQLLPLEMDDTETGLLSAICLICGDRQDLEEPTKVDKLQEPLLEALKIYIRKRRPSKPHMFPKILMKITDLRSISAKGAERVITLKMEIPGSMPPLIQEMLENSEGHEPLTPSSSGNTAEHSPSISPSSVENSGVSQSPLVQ
Outline: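 Fluorescent capillary-electrophoresis detection of GAL4-UAS reporter mRNA defines the endpoint, with induction over DMSO-treated wells scored as activity. Transiently transfected human hepatoma HepG2 cells expressing exogenous NR–Gal4 proteins are exposed to test chemicals for 24 h.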

[19] = BSK_3C_Proliferation: Cell Proliferation Assessment in the BioMAP Diversity Plus: 3C Assay (AID 2283006); conditions: primary human endothelial cells (HUVEC)
Outline: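 HUVEC, sub-confluent; 48 h chemical exposure; 10% TCA fix, 0.1% SRB stain, A560 total protein. Gain or loss of signal fitted both directions vs DMSO control.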

[20] = target: human RAR-related Orphan Receptor beta (RORb), RORB (gene 6096) (UniProt Q92753); experiment: ATG_RORb_TRANS: Attagene TRANS-FACTORIAL HepG2 Assay for human RAR-related Orphan Receptor beta (RORb) (AID 2283010; active means hit-call score of the fitted dose curve at least 0.9, where 1 is the maximum)
Sequence of human RAR-related Orphan Receptor beta (RORb), RORB (gene 6096) (Q92753 whole entry, looked up, the tested form may be a part): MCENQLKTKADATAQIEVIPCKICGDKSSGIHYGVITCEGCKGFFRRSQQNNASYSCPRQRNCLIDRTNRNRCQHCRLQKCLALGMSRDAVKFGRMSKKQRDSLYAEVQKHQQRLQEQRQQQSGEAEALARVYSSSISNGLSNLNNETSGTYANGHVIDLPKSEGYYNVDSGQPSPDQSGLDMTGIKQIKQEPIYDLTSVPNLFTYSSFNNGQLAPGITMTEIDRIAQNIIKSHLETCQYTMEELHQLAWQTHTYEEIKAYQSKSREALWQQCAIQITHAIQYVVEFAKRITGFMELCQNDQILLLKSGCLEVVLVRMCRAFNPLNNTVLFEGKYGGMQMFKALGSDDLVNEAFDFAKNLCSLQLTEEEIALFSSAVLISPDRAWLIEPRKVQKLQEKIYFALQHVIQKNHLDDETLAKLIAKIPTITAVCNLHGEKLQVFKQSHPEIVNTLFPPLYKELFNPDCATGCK
Outline: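 HepG2, transient MRTU transfection (GAL4-UAS reporters, exogenous NR-Gal4 chimeras); 24 h compound exposure; total RNA → RT-PCR → 6-FAM primer extension → HpaI digest → CE fluorescence. Positive direction vs DMSO baseline.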

Measured: AC50

CNC(=S)N(C)C
inactive: [1] | [2] | [3] | [4] | [5] | [6] | [7] | [8] | [9]

O=C(Nc1cccc(C(F)(F)F)c1)c1cc(Br)cc(Br)c1O
inactive: [11] | [7] | [12]
active: [1] 100 µM | [2] 166 µM | [3] 169 µM | [4] 0.851 µM | [5] 2.95 µM | [10] 1.58 µM | [8] 2.57 µM | [9] 1.07 µM

O=C(O)CCCC[C@@H]1SC[C@@H]2NC(=O)N[C@@H]21
inactive: [1] | [2] | [3] | [4] | [5] | [10] | [11] | [7] | [8] | [9]

O=c1c2ccccc2oc2ccccc12
active: [4] 26.9 µM | [13] 3.97 µM | [9] 27.3 µM
not listed: [6] | [8] | [11] | [20]
inactive: all other assays above

CC(=O)Nc1nnc(S(N)(=O)=O)s1
inactive: [1] | [2] | [3] | [4] | [5] | [6] | [20]

OC1CCCC1
inactive: [1] | [2] | [3] | [4] | [5] | [11] | [7] | [20]

CCOc1ccc(N)c([N+](=O)[O-])c1
inactive: [1] | [2] | [3] | [4] | [5] | [10] | [9]

CCOc1nc(F)cc2nc(S(=O)(=O)Nc3c(Cl)cccc3C(=O)OC)nn12
active: [4] 27 µM | [8] 46.2 µM | [9] 7.06 µM
not listed: [6] | [20]
inactive: all other assays above

FC(F)(F)C(=NOCC1OCCO1)c1ccc(Cl)cc1
inactive: [1] | [2] | [3] | [4] | [5] | [10] | [8] | [9] | [20]
